Source: PubChem
Most compounds without a hit are left out; they make up all but 18% or so of the library.
TDP1 cell CPT: qHTS for Inhibitors of human tyrosyl-DNA phosphodiesterase 1 (TDP1): qHTS in cells in presence of CPT; Potency, µM (top dose mostly 46.2 µM), for the others: top-dose activity change, negative = growth inhibition, most hits filed as inhibitors; 12% of 420,000 active; AID 686979, 2013; chicken DT40 Tdp1-/-;hTDP1 cells + 20 nM CPT, ATP luminescence, 48 h; further: potency means the concentration at half of the fitted maximal effect; nearly all actives have a fitted effect of over 55% in size
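Chicken DT40 Tdp1-/- cells stably complemented with human TDP1 were seeded at 400 cells/well in medium containing 20 nM camptothecin, exposed to pin-transferred compounds, and grown at 37 °C for at least 48 hr. Viability was read as ATP luminescence.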
LDHA inh: qHTS assay for inhibitors of human lactate dehydrogenase | L-lactate dehydrogenase A chain (Homo sapiens), P00338 | purified LDHA, NADH/diaphorase-resazurin fluorescence; active compounds read low | activity change, % (values are at about 110 or 230 µM) | 0.15% of 480,000 active | AID 1347041, 2019; in the data active means activity change below about -30%; inconclusive means mostly about -25% to -30%;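 further: plate controls were DMSO wells for no effect and wells without enzyme for full effect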
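Human LDH5 at 2 nM final in Tris HCl pH 7.4 with 0.06 mM NADH and 0.2 mM pyruvate, reacted 5 minutes at room temperature. Remaining NADH coupled via diaphorase/resazurin; resorufin fluorescence read at 0 and 20 minutes, normalized to enzyme-free and DMSO wells.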
RORg inh: qHTS for inhibitors of ROR gamma transcriptional activity. 5.4% of 310,000 active. Drosophila S2 Gal4-RORgamma UAS-luciferase reporter, 20 h. Potency, µM (titrated, usually from 53.6 µM), for inactives: at the highest dose activity change, negative = inhibition, usual class: inhibitors; further: potency means the concentration at half of the fitted maximal effect; nearly all actives have a fitted effect of over 60% in size
Target sequence (P51450 whole entry, looked up, the tested form may be a part): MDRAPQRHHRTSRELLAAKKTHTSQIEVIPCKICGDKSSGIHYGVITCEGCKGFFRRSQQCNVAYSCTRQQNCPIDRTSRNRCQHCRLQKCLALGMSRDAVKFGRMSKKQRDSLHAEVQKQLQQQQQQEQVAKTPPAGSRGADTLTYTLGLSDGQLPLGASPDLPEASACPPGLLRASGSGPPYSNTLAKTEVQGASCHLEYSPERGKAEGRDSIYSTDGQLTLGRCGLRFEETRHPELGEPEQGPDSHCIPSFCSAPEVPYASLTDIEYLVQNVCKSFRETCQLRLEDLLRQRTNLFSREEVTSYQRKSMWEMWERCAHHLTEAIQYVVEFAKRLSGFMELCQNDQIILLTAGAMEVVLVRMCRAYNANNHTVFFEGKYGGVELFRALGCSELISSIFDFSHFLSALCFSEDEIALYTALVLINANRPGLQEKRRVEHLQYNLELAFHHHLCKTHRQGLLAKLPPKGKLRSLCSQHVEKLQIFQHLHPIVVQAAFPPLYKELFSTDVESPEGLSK
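Luciferase reporter read in Schneider cells carrying Gal4-RORγ (mouse) and UAS-Photinus luciferase; cells given compound 1 h before 700 uM copper sulfate induction, then incubated 20 h at ambient temperature.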
Gal4-VP16 FLuc: VP16 counterscreen qHTS for inhibitors of ROR gamma transcriptional activity. AID 2546, 2010. 3.5% of 310,000 active. Drosophila S2 Gal4-VP16 UAS-luciferase, luminescence, 20 h. Potency, µM (doses to about 53.6 µM), without a hit: at the highest dose activity, negative = inhibition, actives largely listed as inhibitors;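 further: Gal4-VP16 expression switched on by copper sulfate through the metallothionein promoter; potency means the concentration at half of the fitted maximal effect; nearly all actives have a fitted effect of over 50% in size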
IL1B secr inh: qHTS for Inhibitors of Inflammasome Signaling: IL-1-beta AlphaLISA Primary Screen; THP-1 LPS/ATP IL-1B secretion, AlphaLISA, 16 h; active compounds read low; activity change, % at 57.5 µM; 4.7% of 360,000 active; in the data active means activity change below about -50%; inconclusive means mostly about -30% to -49%
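Secreted IL-1B measured by AlphaLISA bead assay after 16 h compound exposure of THP-1 cells; compounds (final up to 57.5 uM) added 1 h before LPS (250 ng/mL) and ATP (1.25 mM) stimulation; lower signal means less secretion.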
DT40 TDP1 no CPT: qHTS for Inhibitors of human tyrosyl-DNA phosphodiesterase 1 (TDP1): qHTS in cells in absence of CPT. 15% of 420,000 active. AID 686978, 2013. DT40 Tdp1-/- hTDP1 cells, no CPT, ATP luminescence, 48 h. Potency, µM (doses to about 46.2 µM), for the others: top-dose activity change, negative = growth inhibition, most hits filed as inhibitors; further: potency means the concentration at half of the fitted maximal effect; nearly all actives have a fitted effect of over 55% in size
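Chicken DT40 Tdp1-/- cells complemented with human TDP1, screened without camptothecin (DMSO vehicle only), 400 cells/well. Compounds pin-transferred, cells incubated at 37 °C for at least 48 hr. Growth read as ATP-dependent luminescence (CellTiter-Glo, 30 min at RT).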
The depositor's hits bear a star; [ ] = another dose, or the depositor's remark. Unless noted, the call rests on the fitted dose curve; in most records, active means well fitted curve in the direction sought with a large enough effect; inconclusive means small, poorly fitted or top-dose-only effect, or another doubt; inactive means no such curve, though single readings can be large; an effect the other way counts as inactive or inconclusive. Unless noted, on the % scale 0 is the no-effect control and ±100 the full control effect.

How did CCCCN(Cc1ccccc1)c1ccc(NS(=O)(=O)c2cc(C)cc(C)c2)cc1C(=O)O do in these assays?
LDHA inh: -17

How did CCN1CCCC(CO)(Cc2ccccc2)C1 (stereo not given) do in these assays?
TDP1 cell CPT: 5%; LDHA inh: -8; RORg inh: -20%; Gal4-VP16 FLuc: 1%; IL1B secr inh: 5; DT40 TDP1 no CPT: -7%

Results for O=C(CN(c1ccccc1F)S(=O)(=O)c1ccccc1)Nc1ccccc1 ?
LDHA inh: -5

Results for CCN(CC)S(=O)(=O)c1ccc(N=Nc2c(C)[nH]n(C(N)=S)c2=O)cc1 ?
TDP1 cell CPT: -24%; LDHA inh: -2; RORg inh: 0.05µM*; Gal4-VP16 FLuc: 0.013µM*; IL1B secr inh: 3; DT40 TDP1 no CPT: -27%

Results for Cc1cc(C)c(C(=O)NC2CCC(C)CC2)c(C)c1 (stereo not given) ?
LDHA inh: -10

How did Cc1nc2cc(-c3ccc(Cl)cc3)nn2c(C)c1CCC(=O)NCc1ccco1 do in these assays?
TDP1 cell CPT: inconclusive; LDHA inh: -12; RORg inh: -10%; Gal4-VP16 FLuc: -2%; IL1B secr inh: 16; DT40 TDP1 no CPT: inconclusive

What do the screens show for `COC(=O)c1cccnc1-n1c(=O)c2cccnc2n(Cc2cccc([N+](=O)[O-])c2)c1=O`?
TDP1 cell CPT: inconclusive; LDHA inh: -3; RORg inh: 5%; Gal4-VP16 FLuc: 7%; IL1B secr inh: 0; DT40 TDP1 no CPT: 12µM*

How did CCOC(=O)c1c(C)oc2nc(C)nc(NCCc3ccc(OCC)c(OCC)c3)c12 do in these assays?
TDP1 cell CPT: inconclusive; LDHA inh: -10; DT40 TDP1 no CPT: 13µM*

How did NC(=O)c1nn(CC(O)COc2ccccc2)c(=O)c2ccccc12 (stereo not given) do in these assays?
LDHA inh: -17

Results for O=c1cc(-c2cccc(F)c2)[nH]c2ccccc12 ?
TDP1 cell CPT: 1µM*; LDHA inh: 2; RORg inh: 24%[96.6 µM]; Gal4-VP16 FLuc: -3%[96.6 µM]; IL1B secr inh: 51; DT40 TDP1 no CPT: 0.58µM*

What do the screens show for `COc1cccc(CN(C)C(=O)c2cc3cc(Br)ccc3[nH]2)c1`?
LDHA inh: -20

What do the screens show for `Nc1ccc(CC(N)c2csc(Nc3nncc4ccccc34)n2)cc1` (stereo not given)?
TDP1 cell CPT: inconclusive; LDHA inh: -2; IL1B secr inh: inconclusive; DT40 TDP1 no CPT: inconclusive

Results for CCCCOCCCNC(=O)CCC(=O)NCC(CC)CCCC (stereo not given) ?
LDHA inh: 5

What do the screens show for `CCOC(=O)c1cnc2c(OC)cccc2c1Nc1ccccc1C(=O)O`?
LDHA inh: -11

How did O=C1CNC(=S)N1C1CCCCCC1 do in these assays?
TDP1 cell CPT: 17%; LDHA inh: -10; RORg inh: 11µM*; Gal4-VP16 FLuc: -24%; IL1B secr inh: 6; DT40 TDP1 no CPT: -7%

What do the screens show for `CC(/C=C1\SC(=O)N(CC(=O)Nc2cccc(O)c2)C1=O)=C\c1ccccc1`?
TDP1 cell CPT: -1%; LDHA inh: -9; RORg inh: 25%; Gal4-VP16 FLuc: 5%; IL1B secr inh: -57*; DT40 TDP1 no CPT: inconclusive

How did O=[N+]([O-])c1ccc(/C=C/c2ccc3ccccc3n2)cc1 do in these assays?
TDP1 cell CPT: inconclusive; LDHA inh: -3; RORg inh: inconclusive; Gal4-VP16 FLuc: inconclusive; IL1B secr inh: -8; DT40 TDP1 no CPT: inconclusive

What do the screens show for `Cc1cc2oc(=O)cc(COC(=O)CCCN=C3NS(=O)(=O)c4ccccc43)c2cc1C`?
LDHA inh: 6

Results for Cc1ccc(S(=O)(=O)Nc2ccc3c(c2)OCCO3)c(C)c1NS(C)(=O)=O ?
TDP1 cell CPT: inconclusive; LDHA inh: -2; RORg inh: 19%; Gal4-VP16 FLuc: -4%; IL1B secr inh: 8; DT40 TDP1 no CPT: 10µM*

How did O=C(N=Nc1c(O)[nH]c2ccc(Br)cc12)c1ccco1 do in these assays?
TDP1 cell CPT: 1%; LDHA inh: 1; IL1B secr inh: -13; DT40 TDP1 no CPT: inconclusive

What do the screens show for `COc1ccc(-n2ccn(CC(=O)Nc3cccc(F)c3)c2=O)cc1`?
LDHA inh: 8

Results for CCCOc1ccc(N/C=C/C(=O)c2cc(OC)c(OC)c(OC)c2)cc1 ?
TDP1 cell CPT: inconclusive; LDHA inh: 3; RORg inh: 17%; Gal4-VP16 FLuc: -5%; IL1B secr inh: -8; DT40 TDP1 no CPT: 23µM*

What do the screens show for `COc1ccc(NC(=O)CC2C(=O)N(c3cccc(C)c3)C(=O)N2Cc2cccnc2)cc1` (stereo not given)?
TDP1 cell CPT: inconclusive; LDHA inh: 1; DT40 TDP1 no CPT: -18%

How did Cc1cccc(C)c1OCC(=O)Nc1ccccc1N1CCCCC1 do in these assays?
TDP1 cell CPT: inconclusive; LDHA inh: 2; RORg inh: -44%; Gal4-VP16 FLuc: 18µM*; IL1B secr inh: 0; DT40 TDP1 no CPT: inconclusive

How did O=C(NCc1nnnn1-c1ccccc1)Nc1ccc2c(c1)OCO2 do in these assays?
LDHA inh: 5

How did Cc1ccc(Cn2c(=O)n(-c3cc(C)cc(C)c3)c(=O)c3oc4ccccc4c32)cc1 do in these assays?
TDP1 cell CPT: inconclusive; LDHA inh: 1; DT40 TDP1 no CPT: 23µM*

What do the screens show for `CCC(C)Nc1ccc2c(cc1=O)[C@@H](NC(C)=O)CCc1cc(OC)c(OC)c(OC)c1-2` (stereo not given in full)?
LDHA inh: 17

What do the screens show for `Cc1ccc(NC(=O)c2cc(N3C(=O)C=CC3=O)ccc2N2CCOCC2)cc1`?
TDP1 cell CPT: 0.82µM*; LDHA inh: -10; RORg inh: 7.1µM*; Gal4-VP16 FLuc: 7.9µM*; IL1B secr inh: -63*; DT40 TDP1 no CPT: 2.3µM*

What do the screens show for `COc1cc(C=CC(=O)c2ccccc2)cc(OC)c1OC`?
TDP1 cell CPT: 5.8µM*; LDHA inh: 0; IL1B secr inh: -115*; DT40 TDP1 no CPT: 8.2µM*
